Screening data as filed in PubChem BioAssay.
Sampled rows, rich in hits. Any-hit rate of the full collection: about 2.4%.
Pol beta inh: blocks human DNA polymerase beta activity; P06746; Pol beta primer extension/strand displacement, fluorescence kinetic; Potency, µM (top dose mostly 114 µM), for inactives: at the highest dose activity change, negative = inhibition, usual class: inhibitors; actives 1.3% (n = 340,000); also: % is scaled to controls: 0 for no effect and ±100 for the full control effect
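Pol beta (10 nM) was preincubated with compound for 15 min at room temperature. The reaction was then started with 50 nM substrate and read immediately and after a further 10 min at room temperature.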
Pol iota inh: blocks human DNA polymerase iota activity. Potency, µM (top dose mostly 115 µM), inactives show at the top dose activity, negative = inhibition, actives largely listed as inhibitors. actives 1% (n = 390,000). Pol iota fluorescent replication assay, 10 min. AID 588590
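Fluorescent replication assay read twice, at 0 min and 10 min after adding 50 nM (final) substrate. Enzyme (10 nM) and compounds were first incubated 15 min at room temperature; enzyme-free buffer wells were negative controls.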
FEN1 inh: inhibitors of human flap endonuclease 1. Potency, µM (top dose mostly 114 µM), inactives show top-dose activity change, negative = inhibition, most hits filed as inhibitors. Recombinant FEN1 flap cleavage, fluorescence, 15 min. P39748. AID 588795. actives 0.35% (n = 390,000); also: % is scaled to controls: 0 for no effect and ±100 for the full control effect; nearly all actives have a fitted effect of over 65% in size
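Potency values derive from four-parameter Hill fits of normalized qHTS data. The reaction used 10 nM FEN1 preincubated 15 min at room temperature with compound, then 50 nM DNA substrate, read at 0 and 15 min.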
Pol eta inh: blocks human DNA polymerase eta activity; AID 588591; recombinant Pol eta, fluorescent DNA replication assay; Potency, µM (series often up to 114 µM), inactives show at the highest dose activity change, negative = inhibition, usual class: inhibitors; Q9Y253; actives 1.2% (n = 390,000); also: % is scaled to controls: 0 for no effect and ±100 for the full control effect
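Pol eta at 10 nM preincubated with compounds 15 min at room temperature; reaction started with fluorescent substrate (50 nM final) and read kinetically at 0 and 10 min.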
POLK inh: DNA polymerase kappa (human) inhibition. Q9UBT6. purified Pol kappa, fluorescent DNA synthesis assay, 10 min. Potency, µM (series often up to 107 µM), for inactives: at the highest dose activity, negative = inhibition, hits mostly inhibitors. actives 0.53% (n = 400,000); also: % is scaled to controls: 0 for no effect and ±100 for the full control effect
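Inhibition of 10 nM Pol kappa is measured by a fluorescent read-out at 0 and 10 min following addition of 50 nM substrate (final), with a 15-min room-temperature compound preincubation.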
WRN inhibitor: blocks human WRN helicase; Q14191; WRN helicase unwinding, fluorescent forked duplex, kinetic; Potency, µM (top dose mostly 114 µM), for inactives: top-dose activity change, negative = inhibition, most hits filed as inhibitors; actives 0.46% (n = 360,000); AID 651768; also: % is scaled to controls: 0 for no effect and ±100 for the full control effect; nearly all actives have a fitted effect of over 55% in size
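Fluorescence dequenching readout, ex 525 nm/em 598 nm, kinetic mode: forked duplex DNA (100 nM final) with adjacent fluorophore and quencher unwound by WRN (20 nM final) with 2 mM ATP. Compound preincubation 15 min, room temperature.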
* = called active by the depositor; [ ] = another dose, or the depositor's remark. Calls follow the shape of the dose curve; as a rule, active = well fitted curve in the direction sought with a large enough effect; inconclusive = small, poorly fitted or top-dose-only effect, or another doubt; inactive = no such curve, though single readings can be large; an effect the other way counts as inactive or inconclusive. Potency is read from the fitted curve at half-maximal effect.

For CC(C)(C)n1ncc2c(=O)n(Cc3cc(F)ccc3Cl)cnc21 the results were Pol iota inh inconclusive, FEN1 inh -20% and POLK inh -10%.
For O=C1NC(=S)N/C1=C/c1cccc([N+](=O)[O-])c1 the results were Pol beta inh 5%, Pol iota inh 47%, FEN1 inh 0%, Pol eta inh inconclusive, POLK inh -5% and WRN inhibitor -9%.
COc1ccc(C(C)=O)cc1COC(=O)c1ccc(N)c([N+](=O)[O-])c1 was read as Pol beta inh -6%, Pol iota inh 32µM*, FEN1 inh -1%, Pol eta inh -16%, POLK inh -4% and WRN inhibitor -9%.
Screening O=Nc1c(O)[nH]c2ccc(Cl)c(Cl)c12 returned Pol iota inh 61%, FEN1 inh inconclusive, Pol eta inh -5%, POLK inh -3% and WRN inhibitor -22%.
Screening CC(=O)NC(c1cccc(F)c1)c1nc(-c2cccc(C(C)C)c2)cs1 (configuration not stated) returned WRN inhibitor -8%.
Screening C[C@@H]1CN([C@H](C)CO)C(=O)CCCn2nncc2CO[C@@H]1CN(C)S(=O)(=O)c1ccccc1C#N returned Pol eta inh -3% and WRN inhibitor -5%.
`CCOC(=O)c1sc(N2C(=O)C(O)=C(C(=O)c3ccco3)C2c2ccco2)nc1C` (configuration not stated) gave Pol beta inh inconclusive, Pol iota inh 56µM*, FEN1 inh -20%, Pol eta inh inconclusive, POLK inh inconclusive and WRN inhibitor 4%[11.6 µM].
O=C(CSc1ncc(S(=O)(=O)c2ccc(Cl)cc2)c(=O)[nH]1)Nc1cccc(C(F)(F)F)c1 was read as Pol beta inh inconclusive, Pol iota inh inconclusive, FEN1 inh 0%, Pol eta inh -26% and POLK inh -2%.
For CC1=CC(=O)C=C/C1=C(/c1ccc(O)cc1C)c1ccccc1S(=O)(=O)O the results were Pol iota inh -10%, FEN1 inh 14%, Pol eta inh 1%, POLK inh 0% and WRN inhibitor -13%.
`COc1cc(/C=N/n2nnnc2N)ccc1OCc1c(C)no[n+]1[O-]` gave Pol beta inh -1%, Pol iota inh 14%, FEN1 inh -14%, Pol eta inh -4%, POLK inh -8% and WRN inhibitor -3%.
COc1cc(/C=C2\SC(=S)N(NC(=O)c3cccnc3)C2=O)ccc1O was read as Pol beta inh inconclusive, Pol iota inh 16µM*, FEN1 inh -32%, Pol eta inh inconclusive, POLK inh inconclusive and WRN inhibitor 50µM*.
COc1cc(/C=C/C(=O)N2CCCCC2=O)cc(OC)c1OC was read as POLK inh -9%[19.4 µM].
`COc1ccc(NC(=O)c2ccco2)cc1NC(=O)COc1ccc(C)cc1C` gave Pol beta inh inconclusive, Pol iota inh -7%, FEN1 inh -4%, Pol eta inh inconclusive and POLK inh 2%.
`Cc1ccc(OCC(=O)Nc2ccccc2C(=O)OCc2cc(=O)n3c(C)csc3n2)cc1` gave Pol beta inh 12%, Pol iota inh -7%, FEN1 inh -4%, Pol eta inh 1% and POLK inh -3%[60.1 µM].
For Cc1ccc(S(=O)(=O)/N=C2\C=C(NS(=O)(=O)c3ccccc3)C(=O)c3ccccc32)c(C)c1 the results were Pol iota inh inconclusive, FEN1 inh -2%, Pol eta inh -3%, POLK inh -9% and WRN inhibitor -22%.
COc1ccc2oc(-c3ccco3)cc(=O)c2c1 was read as Pol beta inh 50µM*, Pol iota inh 7%, FEN1 inh -9%, Pol eta inh 0%, POLK inh 8% and WRN inhibitor 0%.
Screening Nc1c(N2CCOCC2)cc(Cl)c2nonc12 returned Pol beta inh -1%, Pol iota inh 3.5µM*, FEN1 inh -2%, Pol eta inh -5%, POLK inh -1% and WRN inhibitor -14%.
Screening Cc1cc(/C=C2\SC(=S)NC2=O)c(C)n1C1CC1 returned Pol beta inh 25µM*, Pol iota inh inconclusive, FEN1 inh -2%, Pol eta inh inconclusive, POLK inh inconclusive and WRN inhibitor inconclusive.
Screening Cn1c(=O)c2c(nc(NCCCCO)n2Cc2ccccc2Cl)n(C)c1=O returned Pol beta inh -1%, Pol iota inh 35%, FEN1 inh -7%, Pol eta inh -15% and POLK inh -23%.
Screening O=S(=O)(O)c1cccc2cccc(Nc3ccccc3)c12 returned Pol iota inh 28µM*, FEN1 inh inconclusive, Pol eta inh 20µM*, POLK inh inconclusive and WRN inhibitor 3%[11.6 µM].
For O=C(O)COc1c(-c2ccco2)oc2ccccc2c1=O the results were Pol beta inh 40µM*, Pol iota inh inconclusive, FEN1 inh 3%, Pol eta inh -5%, POLK inh -23% and WRN inhibitor -9%.
Screening Cc1[nH]n(-c2ccccc2)c(=O)c1C(c1ccc(O)c([N+](=O)[O-])c1)c1c(C)[nH]n(-c2ccccc2)c1=O returned Pol iota inh inconclusive, FEN1 inh inconclusive, Pol eta inh 28µM*, POLK inh -32% and WRN inhibitor inconclusive.
CCC[C@H](NC(=O)[C@H](CC(C)C)N(C)C(=O)CNC(=O)[C@@H](NC(=O)[C@H](Cc1ccccc1)NC(=O)[C@H](CCCCN)NC(=O)[C@@H](N)CC(=O)O)C(C)C)C(N)=O was read as POLK inh 17%[60.1 µM].
